Experimental findings from PubChem BioAssay (EPA / NIEHS) are described below.

Read-out in assay [1]: Transforming growth factor beta 1 (TGFb1), TGFB1 (gene 7040)
Description: BSK_KF3CT_TGFb1: BioMAP Diversity Plus: KF3CT Assay for Transforming growth factor beta 1 (TGFb1) Biomarker Activity (AID 2283072). The note with it: primary human keratinocytes with fibroblasts; actives raise or lower the signal. The procedure, abridged:
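Primary human skin cells (keratinocytes, foreskin fibroblasts) were co-cultured, exposed to test chemical and sampled at 24 h. TGF-b1 levels were measured by ELISA and fitted bidirectionally relative to DMSO.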

Read-out in assay [2]: C-C motif chemokine 2 (Homo sapiens) (UniProt P13500)
Description: BSK_KF3CT_MCP1: BioMAP Diversity Plus: KF3CT Assay for Monocyte Chemoattractant Protein 1 (MCP1/CCL2) Biomarker Activity (AID 2283073). As to conditions: primary human keratinocytes with fibroblasts; actives raise or lower the signal. The procedure, abridged:
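Human keratinocyte plus foreskin fibroblast primary co-culture exposed to chemical for 24 h. MCP-1 levels measured by ELISA. Bidirectional curve fitting relative to DMSO negative control as baseline.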

Read-out in assay [3]: Matrix Metallopeptidase 9 (MMP9), MMP9 (gene 4318)
As to the kind of experiment: BSK_KF3CT_MMP9: BioMAP Diversity Plus: KF3CT Assay for Matrix Metallopeptidase 9 (MMP9) Biomarker Activity (AID 2283074).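 Note: MMP9 protein level quantified by ELISA in the co-culture.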 The note with it: primary human keratinocytes with fibroblasts; actives raise or lower the signal. The procedure, abridged: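 Keratinocyte plus foreskin fibroblast human primary skin co-culture was dosed with chemical and MMP-9 was quantified by ELISA 24 h later. Bidirectional curve fitting used DMSO as negative control and activity baseline.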

Read-out in assay [4]: urokinase plasminogen activator (uPA), PLAU (gene 5328)
Description: BSK_KF3CT_uPA: BioMAP Diversity Plus: KF3CT Assay for urokinase plasminogen activator (uPA) Biomarker Activity (AID 2283075). The note with it: primary human keratinocytes with fibroblasts; actives raise or lower the signal. An outline of the steps:
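Human keratinocyte plus foreskin fibroblast primary co-culture exposed to chemical for 24 h. uPA levels were quantified by ELISA, and activity was fitted bidirectionally against a DMSO negative-control baseline.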

Read-out in assay [5]: E-selectin (Homo sapiens) (UniProt P16581)
Description: BSK_LPS_Eselectin: BioMAP Diversity Plus: LPS Assay for Eselectin Biomarker Activity (AID 2283077). As to conditions: primary human HUVEC with PBMC; actives raise or lower the signal. The procedure, abridged:
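Human umbilical vein endothelial cells co-cultured with peripheral blood mononuclear cells under LPS stimulation; E-selectin measured by ELISA 24 h after chemical dosing. Activity fitted bidirectionally against DMSO as negative control and baseline.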

Read-out in assay [6]: Interleukin-8 (IL8), CXCL8 (gene 3576)
As to the kind of experiment: BSK_LPS_IL8: BioMAP Diversity Plus: LPS Assay for Interleukin-8 (IL8) Biomarker Activity (AID 2283078). The note with it: primary human HUVEC with PBMC; actives raise or lower the signal. An outline of the steps: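 Human umbilical vein endothelial cells co-cultured with PBMC were stimulated with LPS; IL-8 levels were measured by ELISA 24 h after chemical dosing. Activity was fitted bidirectionally against DMSO as negative control and baseline.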

Assay [7] can be described thus: BSK_LPS_SRB: Viability Assessment in the BioMAP Diversity Plus: LPS Assay (AID 2283079).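 Note: total protein by sulforhodamine B absorbance as a cytotoxicity measure; measured one day after compound addition; fitted in both directions against DMSO so loss or gain of signal counts.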 The note with it: primary human HUVEC with PBMC. The procedure, abridged: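 Human umbilical vein endothelial cells co-cultured with PBMC (LPS system) were dosed for 24 h. Total protein was stained with 0.1% sulforhodamine B after 10% TCA fixation, read at 560 nm, and fitted bidirectionally against DMSO baseline.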

Read-out in assay [8]: Interleukin-1 alpha (IL1a), IL1A (gene 3552)
Description: BSK_LPS_IL1a: BioMAP Diversity Plus: LPS Assay for Interleukin-1 alpha (IL1a) Biomarker Activity (AID 2283080). As to conditions: primary human HUVEC with PBMC; actives raise or lower the signal. An outline of the steps:
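Human umbilical vein endothelial cells co-cultured with peripheral blood mononuclear cells were LPS-stimulated and exposed to test chemicals for 24 h. IL-1 alpha was quantified by ELISA, with bidirectional curve fitting against DMSO as the negative control and baseline.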

Read-out in assay [9]: Monocyte Chemoattractant Protein-1 (MCP1), CCL2 (gene 6347)
Description: BSK_LPS_MCP1: BioMAP Diversity Plus: LPS Assay for Monocyte Chemoattractant Protein-1 (MCP1) Biomarker Activity (AID 2283081).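 For AC50: co-culture stimulated with LPS; secreted MCP-1 protein quantified by ELISA in culture supernatant.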 The note with it: primary human HUVEC with PBMC; actives raise or lower the signal. The procedure, abridged: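 HUVEC plus PBMC co-culture (human primary cells, LPS system) exposed to test chemical for 24 h; MCP-1 measured by ELISA. Bidirectional curve fitting against DMSO baseline; parallel SRB total-protein staining flags overt cytotoxicity.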

Assay [10] in a line: BSK_LPS_PGE2: BioMAP Diversity Plus: LPS Assay for Prostaglandin E2 (PGE2) Biomarker Activity (AID 2283082).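 For AC50: secreted prostaglandin E2 measured by ELISA in LPS-stimulated co-culture.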 As to conditions: primary human HUVEC with PBMC; actives raise or lower the signal. An outline of the steps:
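LPS-activated HUVEC/PBMC co-culture; cmpd dosed, 24 h; PGE2 by ELISA; bidirectional fit vs DMSO; SRB (0.1%, TCA-fixed, 560 nm) in parallel plates for overt cytotox.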

Read-out in assay [11]: Macrophage colony-stimulating factor (MCSF), CSF1 (gene 1435)
Description: BSK_LPS_MCSF: BioMAP Diversity Plus: LPS Assay for Macrophage colony-stimulating factor (MCSF) Biomarker Activity (AID 2283083). As to conditions: primary human HUVEC with PBMC; actives raise or lower the signal. An outline of the steps:
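Human umbilical vein endothelial cells co-cultured with peripheral blood mononuclear cells were exposed to compound for 24 h. M-CSF levels were measured by ELISA, and bidirectional curve fitting used DMSO as the negative control and baseline.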

Read-out in assay [12]: Tissue Factor, F3 (gene 2152)
Description: BSK_LPS_TissueFactor: BioMAP Diversity Plus: LPS Assay for Tissue Factor Biomarker Activity (AID 2283084). The note with it: primary human HUVEC with PBMC; actives raise or lower the signal. The procedure, abridged: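 Human umbilical vein endothelial cells co-cultured with peripheral blood mononuclear cells were dosed and stimulated with LPS. Cell-surface CD142 was quantified by ELISA at 24 h. Activity was fitted bidirectionally against DMSO baseline.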

Read-out in assay [13]: Tumor necrosis factor (Homo sapiens) (UniProt P01375)
As to the kind of experiment: BSK_LPS_TNFa: BioMAP Diversity Plus: LPS Assay for Tumour Necrosis Factor alpha (TNFa) Biomarker Activity (AID 2283085). As to conditions: primary human HUVEC with PBMC; actives raise or lower the signal. The procedure, abridged: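 Read-out is ELISA of TNFa in primary human endothelial cell–PBMC co-cultures at 24 h after compound. Activity in either direction was fitted against DMSO.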

Read-out in assay [14]: Vascular cell adhesion molecule 1 (VCAM1), VCAM1 (gene 7412)
As to the kind of experiment: BSK_LPS_VCAM1: BioMAP Diversity Plus: LPS Assay for Vascular cell adhesion molecule 1 (VCAM1) Biomarker Activity (AID 2283086). As to conditions: primary human HUVEC with PBMC; actives raise or lower the signal. The procedure, abridged: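 HUVEC + PBMC co-culture, LPS system; compound 24 h; VCAM-1 by ELISA; bidirectional fit vs DMSO control; parallel SRB (0.1%, TCA-fixed, 560 nm) for cytotoxicity.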

Read-out in another assay: CD40, CD40 (gene 958)
As to the kind of experiment: BSK_SAg_CD40: BioMAP Diversity Plus: SAg Assay for CD40 Biomarker Activity (AID 2283088). As to conditions: primary human HUVEC with PBMC; actives raise or lower the signal. An outline of the steps:
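Human umbilical vein endothelial cells co-cultured with PBMC; CD40 levels measured by ELISA with fluorescence read-out 24 h after chemical dosing. Gain or loss of signal fitted bidirectionally against DMSO baseline.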

Read-out in the next assay: CD69, CD69 (gene 969)
Description: BSK_SAg_CD69: BioMAP Diversity Plus: SAg Assay for CD69 Biomarker Activity (AID 2283089).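 For AC50: cell surface CD69 protein quantified by ELISA with fluorescence detection.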 The note with it: primary human HUVEC with PBMC; actives raise or lower the signal. An outline of the steps: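 Endothelial/PBMC co-culture; chemical added; 24 h incubation; CD69 ELISA with fluorescence detection; bidirectional fit vs DMSO.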

Read-out in assay [15]: Monocyte Chemoattractant Protein-1 (MCP1), CCL2 (gene 6347)
Description: BSK_SAg_MCP1: BioMAP Diversity Plus: SAg Assay for Monocyte Chemoattractant Protein-1 (MCP1) Biomarker Activity (AID 2283090). The note with it: primary human HUVEC with PBMC; actives raise or lower the signal. An outline of the steps:
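MCP-1 levels in the endothelial–PBMC SAg co-culture were quantified by ELISA at 24 h post-dosing; both increases and decreases versus DMSO scored. Cytotoxicity monitored by SRB total protein in parallel cultures.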

Read-out in assay [16]: E-selectin (Homo sapiens) (UniProt P16581)
As to the kind of experiment: BSK_SAg_Eselectin: BioMAP Diversity Plus: SAg Assay for Eselectin Biomarker Activity (AID 2283091). As to conditions: primary human HUVEC with PBMC; actives raise or lower the signal. The procedure, abridged:
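HUVEC co-cultured with PBMC, compound dosed then read at 24 h; E-selectin measured by ELISA. Activity fitted bidirectionally against DMSO as negative control and baseline.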

Read-out in the next assay: CD38, CD38 (gene 952)
As to the kind of experiment: BSK_SAg_CD38: BioMAP Diversity Plus: SAg Assay for CD38 Biomarker Activity (AID 2283087). As to conditions: primary human HUVEC with PBMC; actives raise or lower the signal. An outline of the steps:
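Human HUVEC plus PBMC co-culture stimulated with superantigen; CD38 measured by ELISA 24 h after chemical dosing. Fluorescence read-out, bidirectional fit against DMSO; cytotoxicity tracked in parallel by SRB and Alamar Blue.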

Calls of active or inactive are those of the source. Rule for the calls: active = hit-call score of the fitted dose curve at least 0.9, where 1 is the maximum; inactive = score below 0.9.

Chain of Tumor necrosis factor (Homo sapiens) (P01375 whole entry, looked up): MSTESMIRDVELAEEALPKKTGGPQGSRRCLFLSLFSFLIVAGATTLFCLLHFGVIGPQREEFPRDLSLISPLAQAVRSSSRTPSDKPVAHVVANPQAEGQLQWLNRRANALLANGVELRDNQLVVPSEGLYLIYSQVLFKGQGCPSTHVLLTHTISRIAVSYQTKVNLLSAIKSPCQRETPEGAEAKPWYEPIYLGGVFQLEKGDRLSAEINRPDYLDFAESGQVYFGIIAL
Chain of E-selectin (Homo sapiens) (P16581 whole entry, looked up): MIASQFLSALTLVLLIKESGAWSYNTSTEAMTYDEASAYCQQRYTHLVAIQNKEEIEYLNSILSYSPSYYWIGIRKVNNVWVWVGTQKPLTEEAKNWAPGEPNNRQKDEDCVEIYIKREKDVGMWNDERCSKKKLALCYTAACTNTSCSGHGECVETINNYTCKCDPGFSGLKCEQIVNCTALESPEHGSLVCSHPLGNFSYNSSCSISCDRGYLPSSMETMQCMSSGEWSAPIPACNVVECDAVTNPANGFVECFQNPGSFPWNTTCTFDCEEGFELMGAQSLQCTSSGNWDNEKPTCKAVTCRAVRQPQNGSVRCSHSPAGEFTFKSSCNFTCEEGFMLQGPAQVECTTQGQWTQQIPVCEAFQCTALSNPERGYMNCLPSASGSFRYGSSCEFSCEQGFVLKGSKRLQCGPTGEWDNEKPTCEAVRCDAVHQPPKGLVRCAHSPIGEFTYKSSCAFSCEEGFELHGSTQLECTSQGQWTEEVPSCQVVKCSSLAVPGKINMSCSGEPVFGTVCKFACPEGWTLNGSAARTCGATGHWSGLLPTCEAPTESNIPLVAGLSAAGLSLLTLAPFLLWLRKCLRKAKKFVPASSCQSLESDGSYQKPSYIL

In the case of `COc1ccc2cc(S(=O)(=O)N[C@H](CC(=O)N[C@H](Cc3ccc(CN4[C@H](C)CCC[C@@H]4C)cc3)C(=O)N(C)C(C)C)c3ccc4c(c3)OCO4)ccc2c1`, the result in [1], in assay [2] and in assay [4] was inactive. Moreover, the half-maximal activity concentration (AC50) (as a rule, the concentration giving half of the maximal activity seen) was 32.8 µM (active) in [3]; 31.3 µM (active) in [5]; 5.7 µM (active) in assay [6]; 15.5 µM (active) in assay [7]; 14.5 µM (active) in [8]; 23.1 µM (active) in assay [9]. Further, the AC50 in assay [10] was 31.1 µM (active); in [11], 19.1 µM (active); in assay [12], 33.9 µM (active); in assay [13], 33.6 µM (active); in assay [14] it was 11.3 µM (active); with CD40, CD40 (gene 958), 24 µM (active). In addition, the AC50 was 24.5 µM (active) in the assay with CD69, CD69 (gene 969); 19.1 µM (active) in assay [15]; 31.7 µM (active) in [16].
For the compound `CN(C)c1ccc(C(=C2C=CC(=[N+](C)C)C=C2)c2ccc(N(C)C)cc2)cc1`, the AC50 in [1] is 0.595 µM (active); in assay [2], 3.97 µM (active); in assay [3], 1.33 µM (active); in assay [4], 2.85 µM (active); in assay [5], 0.355 µM (active); in assay [6], 1.26 µM (active). Also, the AC50 in assay [7] is 7.67 µM (active); in [8] it was 0.147 µM (active); in assay [9], 0.269 µM (active); in assay [10], 1.13 µM (active); in assay [11], 0.476 µM (active); in assay [12], 0.662 µM (active). In addition, the AC50 in [13] is 1.46 µM (active); in assay [14] it was 2.51 µM (active); in the assay with CD40, CD40 (gene 958), 0.534 µM (active); with CD69, CD69 (gene 969) it was 0.582 µM (active); in assay [15], 0.325 µM (active); in assay [16] it was 0.223 µM (active).
For the compound `Cc1cc2c(cc1C(F)(F)F)N(C(=O)Nc1ccc(Oc3cccnc3C)nc1)CC2`, the AC50 is 23.6 µM (active) in assay [1]; 29.8 µM (active) in assay [3]; 29.2 µM (active) in assay [4]; 2.7 µM (active) in assay [6]; 3.65 µM (active) in [8]; 26.8 µM (active) in assay [11]. For the same compound, the AC50 in [14] is 14.4 µM (active); with CD38, CD38 (gene 952), 7.33 µM (active); with CD40, CD40 (gene 958) it was 18.4 µM (active). Moreover, the outcome in [2], in [5], in [7], in [9], in assay [10] and in [12] was inactive. Further, the outcome is “inactive” in assay [13]; “inactive” with CD69, CD69 (gene 969); “inactive” in [15]; “inactive” in assay [16].
